The target in the first experiment is FAM154A. As to the kind of experiment: pooled miR-30 sensor sort-seq; sequence = guide strand. The note with it: shRNA.
TAGTTCTCGGTATATTCGGAGA yielded a sensor-assay potency score (higher = more potent) of -1.23.

For TTAATCTGAAGTGCAGGTCGGC, the sensor-assay potency score (higher = more potent) was -0.481.

With TTTTATGGGGTAATCGTCCTGG, the sensor-assay potency score (higher = more potent) stood at 0.26.

Take TTGGCTTGAAGGACTCTCTGGG: the sensor-assay potency score (higher = more potent) amounted to 0.798.

The sequence TTGTTTTTTGTCATTTTAGGGA yielded a sensor-assay potency score (higher = more potent) of -0.361.

Take TTAGTCACATCCTCCAAGGGGA: the sensor-assay potency score (higher = more potent) amounted to 0.0144.

Sequence TAATCTGAAGTGCAGGTCGGCA registered a sensor-assay potency score (higher = more potent) of -1.32.

In the case of TTGTCCAACAAATAATTCTCAG, the sensor-assay potency score (higher = more potent) is -0.941.

As to AAGCTTGGTACTTATCTCGAAA, the sensor-assay potency score (higher = more potent) was -0.971.

In turn, TTGTAGTCATCCTTGGTGGTGG had a sensor-assay potency score (higher = more potent) of 0.0888.

Take TTTGTATATCCTGTGACCCAAA: the sensor-assay potency score (higher = more potent) is -1.34.

With TTATCTCGAAACTCAGTGGTGT, the sensor-assay potency score (higher = more potent) turned out to be 0.244.

For a further experiment, the target named is FAM162A. The description is as above. The note with it: shRNA.
Sequence TCATCTTCCTTTTTGAAGCGAC registered a sensor-assay potency score (higher = more potent) of -0.679.

In turn, TTCACTCGCATCTTGTTCTTTG yielded a sensor-assay potency score (higher = more potent) of -0.205.

Sequence TAACCATGAAGATGCATCCTAC yielded a sensor-assay potency score (higher = more potent) of -0.864.

TTTTTGAAGCGACCTGACCATA yielded a sensor-assay potency score (higher = more potent) of -1.33.

On to TTCTACAGCAGAAATACGGAAA, for which the sensor-assay potency score (higher = more potent) was -0.939.

In turn, ATAGCTGATCTTCACTCGCATC gave a sensor-assay potency score (higher = more potent) of -1.3.

As for TAGATAGCTGATCTTCACTCGC, the sensor-assay potency score (higher = more potent) turned out to be 0.225.

For ATAACCTAAAACAGCTTCCTGC, the sensor-assay potency score (higher = more potent) is -0.549.

TTAAAGTCTCGTGTCTTTGGGC came in with a sensor-assay potency score (higher = more potent) of 0.109.

In the case of TCACATAACCTAAAACAGCTTC, the sensor-assay potency score (higher = more potent) is -0.389.

The values above are taken from the OligoGym collection.
Note: reference of the scale not given here.
